# Screening data deposited in PubChem BioAssay by National Center for Advancing Translational Sciences (NCATS).
# Shown are actives, neighbours in structure and some others; about 1.7% of the full set was active somewhere.
# KCNH2 WT inh: blocks the wildtype human KCNH2 potassium channel. Q12809. U2OS, BacMam KCNH2, thallium flux FluxOr; active compounds read low. activity change, % at 1.84 µM. actives 0.37% (n = 340,000). AID 720551;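 active means maximum activity change below -70%; inconclusive means maximum activity change between -70% and -50%; inactive means maximum activity change above -50%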
#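 U2OS cells transduced with wild-type KCNH2 virus are loaded with FluxOr dye for 45 min, and thallium flux is measured in kinetic reads before and after stimulation buffer. Rate constants are normalized to DMSO controls.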
# KCNH2 3.1 block: inhibitors of human KCNH2 3.1 potassium channel isoform; U2OS KCNH2 3.1, thallium flux FluxOr; active compounds read low; AID 720553; actives 0.95% (n = 340,000); activity change, % (tested at about 1.8 µM);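 active means maximum activity change below -70%; inconclusive means maximum activity change from -70% to -50%; inactive means maximum activity change above -50%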;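 further: thallium influx rate constant from kinetic fluorescence after stimulation buffer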
#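 Thallium flux via FluxOr fluorescence (Red40 quencher, 45 min loading) in U2OS cells virally expressing the KCNH2 3.1 isoform (1.77 x 10^8 /mL virus, overnight at 37 C). Rate constants from 2-min kinetic reads post-stimulation, normalised to positive and negative controls.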
# TRPML1 blocker: inhibitors of human TRPML1 channel. Q9GZU1. TRPML1-inducible cells, Ca2+ dye fluorescence, FDSS; active compounds read low; inhibition of EC80 agonist-evoked calcium signal. activity change, negative = inhibition, % (concentration not given with the values). actives 0.02% (n = 390,000). AID 624415; in the data active means activity change below about -50%; inconclusive means between about -30% and that limit;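 further: stimulus is agonist 54-4 at its EC80 concentration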
# Target sequence (Q9GZU1 whole entry, looked up): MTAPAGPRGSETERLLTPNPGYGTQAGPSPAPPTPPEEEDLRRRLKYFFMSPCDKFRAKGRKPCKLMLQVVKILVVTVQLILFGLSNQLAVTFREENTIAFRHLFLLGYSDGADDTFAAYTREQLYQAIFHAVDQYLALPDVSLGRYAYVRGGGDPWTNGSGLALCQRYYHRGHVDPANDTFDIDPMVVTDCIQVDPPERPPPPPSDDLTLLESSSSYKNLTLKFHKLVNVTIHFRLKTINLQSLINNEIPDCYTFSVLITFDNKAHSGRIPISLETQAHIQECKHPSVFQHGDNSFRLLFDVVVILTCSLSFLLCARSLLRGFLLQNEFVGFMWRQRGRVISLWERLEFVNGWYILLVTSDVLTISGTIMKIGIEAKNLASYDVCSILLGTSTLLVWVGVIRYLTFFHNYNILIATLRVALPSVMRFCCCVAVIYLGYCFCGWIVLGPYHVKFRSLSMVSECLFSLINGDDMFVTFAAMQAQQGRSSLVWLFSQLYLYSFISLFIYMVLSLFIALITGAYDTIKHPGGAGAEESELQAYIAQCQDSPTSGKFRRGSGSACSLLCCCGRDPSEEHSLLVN
#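 TRPML1-DL cells, Tet-induced overnight (~16 h, 37 °C) at 1,500 cells/well, were loaded with Ca8 no-wash dye plus quencher for 45-90 min at room temperature. Compounds were pinned during FDSS kinetic reading; agonist 54-4 at EC80 (4 uM final) then added.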
# TRHR agonist: TRH receptor (human) agonism | activation, % at 2 µM | TRHR cells, calcium flux fluo-8, FDSS agonist mode | actives 0.18% (n = 360,000); in the data active means activation above about 30%
#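 Fluo-8-loaded TRHR cells; 10 s baseline, compound added, kinetic Ca2+ fluorescence read 1/s, agonist mode.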
# TRHR enhancer: TRH receptor (human) allosteric enhancement. P34981. TRHR cells, fluo-8 calcium fluorescence, EC20 TRH enhancement. enhancement, % at 2 µM. actives 0.66% (n = 360,000); in the data active means enhancement above about 30%
#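 Enhancer read-out: after compound pinning and an initial kinetic agonist-mode read, an EC20 of TRH (10 nM final) was injected and fluo-8 calcium signal (Ex 480/Em 530) followed at 1 s/cycle for 100 cycles in TRHR-expressing cells.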
# TRPML1 agonist: human mucolipin-1 channel agonism. TRPML1-expressing cells, Ca2+ dye fluorescence, FDSS. activation, % (test concentration not listed). actives 0.12% (n = 410,000); in the data active means activation above about 50%; inconclusive means mostly about 30% to 49%
#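 Calcium fluorescence on an FDSS kinetic reader gave the read-out. Tet-induced TRPML1-DL cells were plated overnight, dye-loaded (Ca8 with quencher, 45-90 min, room temperature, dark), then read 110 s after compound addition, and again 110 s after 4uM final 54-4 (EC80).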
# Numbers stand for hits; 0 = inactive; ? = inconclusive; - = not tested or not shown.
SMILES,KCNH2 WT inh,KCNH2 3.1 block,TRPML1 blocker,TRHR agonist,TRHR enhancer,TRPML1 agonist
C#CCNC(=O)c1ccc2sc([C@@H]3O[C@H](CO)[C@H](O)[C@H](O)[C@H]3O)nc2c1,-,-,-,-,-,0
N#Cc1cc([N+](=O)[O-])ccc1NC(=O)CSc1n[nH]c(=O)[nH]c1=O,0,0,0,-,-,0
N=c1nc(-c2ccccc2)n(-c2ccccc2)s1,-,-,-,-,-,0
Cc1ccccc1C(=O)c1cccn1CC(=O)NCCC1=CCCCC1,0,0,0,0,0,0
C[C@H]1CNC(=O)c2c(C(=O)N[C@@H](Cc3c[nH]c4ccccc34)C(=O)OC(C)(C)C)ncn21,0,0,0,-,-,0
CCOC(=O)c1c(C)oc2nc(C)nc(NCc3ccccc3OCC)c12,-,-,0,0,43,0
CN(C)/C=N/c1nc2nccc(-c3ccccn3)n2n1,0,0,0,0,34,0
COc1cc(OC)c(NC(=O)C2CCCN(c3ncnc4c3nc3n4CCCCC3)C2)cc1Cl (centres undefined),-,-,0,0,33,0
CC(C)(O)C(=O)NNC(=S)Nc1cccc(C(F)(F)F)c1,0,-93.8,0,0,0,0
CCOc1ccc(CN2CCN(Cc3[nH]c4ccc(OC)cc4c3C)CC2CCO)cc1 (centres undefined),-73,-107,0,0,0,0
CN(Cc1ccccc1)C(=O)c1ccccc1N(C)S(=O)(=O)c1ccccc1,0,0,0,0,0,0
Cc1ccc(NC(=O)CSCC(=O)Nc2cc(S(=O)(=O)N3CCOCC3)ccc2OC(C)C)cc1,0,0,0,-,-,0
O=C(NCCc1ccncc1)Nc1ccc(Cl)c(Cl)c1,0,-82,0,0,0,0
Cc1ccc(SCc2[nH]nc3c2C2(C(=O)Nc4ccc(F)cc42)C(C#N)=C(N)O3)cc1 (centres undefined),0,0,0,0,0,0
OC(C[n+]1c(Cl)ccc2ccccc21)c1ccccc1 (centres undefined),-,-,-,-,-,0
Cc1ccsc1C(=O)C1CCCN(Cc2cc(F)ccc2-n2cccn2)C1 (centres undefined),0,-81,0,0,0,0
COc1ccc(CCNC(=O)C(=O)NCC(c2ccco2)S(=O)(=O)c2ccccc2)cc1 (centres undefined),-,-,0,0,0,0
COC(=O)c1cc2c(=O)c3ccccc3oc2nc1/C=C/N(C)C,0,0,0,35,0,0
O=C(NCCN1CCN(C(=O)c2ccc(Br)cc2)CC1)c1ccc(Br)cc1,0,-82.6,0,0,0,0
Cc1ccc(/C(N)=N/OC(=O)c2cccs2)cc1,-176,-185,0,0,0,0
C/C(=N\NC(=O)c1nnn(-c2nonc2N)c1-c1ccc2c(c1)OCO2)c1cccs1,0,0,0,0,31,0
O=C(c1ccc([N+](=O)[O-])cc1)N(Cc1ccc(Cl)cc1)N1C(=O)CCCC1=O,?,0,0,36,0,0
CC(C)C[C@H]1CNC(=O)C(=O)N1C[C@H]1CCCN1C[C@H](CC(C)C)N1C[C@H](Cc2ccccc2)N(CCc2ccccc2)C(=O)C1=O,-,-,0,-,-,0
COC(=O)C1=CN(c2ccc(OC)cc2)C=C(C(=O)OC)C1c1ccc([N+](=O)[O-])cc1,0,-73,0,0,0,0
Cc1onc(-c2c(Cl)cccc2Cl)c1C(=O)N1CCN(Cc2ccccc2)CC1,0,0,0,0,0,0
SMILES,KCNH2 WT inh,KCNH2 3.1 block,TRPML1 blocker,TRHR agonist,TRHR enhancer,TRPML1 agonist
COc1cc2c(cc1OC)CN(C(=O)C1CCN(S(=O)(=O)c3ccccc3F)CC1)CC2,0,0,0,0,0,0
CCCCC1=NN(C(=O)c2ccco2)C(O)(C(F)(F)F)C1 (centres undefined),0,0,0,0,35.7,0
C[C@H](O)C#Cc1ccc2c(c1)O[C@@H](CN(C)Cc1ccc(-c3ccccc3)cc1)[C@H](C)CN([C@@H](C)CO)S2(=O)=O,0,0,0,-,-,0
COc1cccc(-c2onc3ccc(C(C)=O)cc23)c1,0,0,0,0,0,0
COc1cc(C(=O)NC2CCN(Cc3ccccc3)CC2)cc(Cl)c1OC,0,-89.9,0,0,0,0
Cc1cc(N2CCN(c3nc4ccccc4s3)CC2)n2ncnc2n1,0,-72,0,0,0,0
O=C(c1ccccc1F)N1CCN(c2cccc(C(F)(F)F)c2)CC1,0,0,0,0,0,0
COc1ccc(-n2c(=O)c3sc4ccccc4c3n(CC(=O)NCc3ccccc3)c2=O)cc1,-,-,0,0,0,0
COc1ccc(OC)c(-c2nc(C(=O)NC3CCN(Cc4ccccc4)CC3)cc3c2[nH]c2ccccc23)c1,?,-97.1,-,0,0,-
Cc1ccc(C(=O)N2CCN(CCNC(=O)C(=O)Nc3ccc(Cl)cc3)CC2)cc1,0,-86.9,0,0,0,0
O=C(OCC(=O)N1CCc2ccccc2C1)c1ccc(O)cc1,0,0,0,-,-,0
CC(COc1ccccc1)N1CCC(CO)(CCc2ccccc2)CC1 (centres undefined),?,-101,0,0,0,0
Cc1ccc(-c2nnc(Nc3ccc(Br)cc3)c3ccccc23)cc1S(=O)(=O)N1CCN(C)CC1,-,-,0,0,0,0
CCOC(=O)[C@H]1[C@H]2COc3ccc(C)cc3[C@@H]2N2C(=O)c3cc(F)c(F)cc3NC(=O)[C@@]12C,0,0,0,0,0,0
COc1ccc(C2NC(=O)NC(C)=C2[N+](=O)[O-])cc1 (centres undefined),0,0,0,0,0,0
COC(=O)C1=C[C@@H](C(=O)OC)C2C3=C(C(=O)[C@@]2(C)NC(=O)c2ccccc2)[C@H](c2ccccc2)n2c(=O)n(-c4ccccc4)c(=O)n2[C@@H]3C1 (some centres undefined),-,-,0,-,-,0
CCc1ccc(N(CC(=O)NC2CCCC2)C(=O)CCC(=O)Nc2ccccn2)cc1,0,0,0,0,31,0
COc1ccccc1NC(=O)Cn1cc(C#N)c2ccccc21,-254,0,0,0,0,0
CCOC(=O)N1CCC(=NNC(=O)COc2ccc(OC)cc2)CC1,0,0,0,0,0,0
N=c1n(CCN2CCCCC2)c2ccccc2n1CC(O)COc1ccc(Cl)cc1Cl (centres undefined),-,-,0,0,0,0
CCCn1c(=O)c2sccc2n2c(CCCC(=O)NC3CCCCC3)nnc12,-,-,0,0,0,0
O=C(NC(=S)Nc1cccc2cc(O)ccc12)c1ccco1,0,0,-59.2,0,0,0
COc1ccc(-c2nc3ccc(C)cn3c2Cc2ccccc2)cc1OC,-,-,0,-,-,0
Cc1ccc(C(=O)N2CCN(c3ccc(NC(=O)c4ccc5c(c4)OCCO5)cc3)CC2)cc1,0,-93,0,0,0,0
Cc1cc(C[n+]2ncsc2N)c2ncccc2c1,0,0,0,0,0,0
CCN(Cc1cccs1)C(=O)CN1C(=O)NC(c2ccccc2)(c2ccccc2)C1=O,0,0,0,0,35,0
COc1cccc(/C=N/NC(=O)CC(=O)NCCc2ccccc2)c1OC,0,0,0,0,33,0
c1ccc(CSc2nnc3ccc(-c4ccncc4)nn23)cc1,0,0,-,0,0,-
O=c1[nH]c2ccc(S(=O)(=O)N3CCN(S(=O)(=O)c4ccc5c(c4)OCCO5)CC3)cc2[nH]c1=O,-,-,-,0,0,-
COc1cccc(/C=N/NC(=S)NCCc2ccccc2)c1OC,0,0,0,0,0,0
